Assay outcomes as filed in PubChem.
The list is not random: actives were taken first. Their share in the collection is about 1.5%.
PI5P4K alpha inh – blocks human PI5P4K alpha kinase activity. AID 652105. P48426. max response, %. 330,000 tested, 1.2% active. PI5P4Kalpha enzyme, ADP-Glo luminescence, 60 min; hits give low values; active = max response of -50% or lower; inconclusive = between -30% and -50%; inactive = -30% or higher; also: value at the top dose of about 77 µM
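PI5P4Kalpha ADP-Glo assay; 5 microM ATP final; 60 min RT reaction; HEPES pH 7.4/EGTA/CHAPS, 5% DMSO; controls lacking substrate or enzyme; luminescent end-point.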
FEN1 inh – human FEN1 inhibition; P39748; Potency, µM (doses to about 114 µM), inactives show at the top dose activity change, negative = inhibition, hits mostly inhibitors; AID 588795; Recombinant FEN1 flap cleavage, fluorescence, 15 min; 390,000 tested, 0.35% active; also: potency is read from the fitted curve at half-maximal effect; nearly all actives have a fitted effect of over 65% in size
Target sequence (P39748 whole entry, looked up): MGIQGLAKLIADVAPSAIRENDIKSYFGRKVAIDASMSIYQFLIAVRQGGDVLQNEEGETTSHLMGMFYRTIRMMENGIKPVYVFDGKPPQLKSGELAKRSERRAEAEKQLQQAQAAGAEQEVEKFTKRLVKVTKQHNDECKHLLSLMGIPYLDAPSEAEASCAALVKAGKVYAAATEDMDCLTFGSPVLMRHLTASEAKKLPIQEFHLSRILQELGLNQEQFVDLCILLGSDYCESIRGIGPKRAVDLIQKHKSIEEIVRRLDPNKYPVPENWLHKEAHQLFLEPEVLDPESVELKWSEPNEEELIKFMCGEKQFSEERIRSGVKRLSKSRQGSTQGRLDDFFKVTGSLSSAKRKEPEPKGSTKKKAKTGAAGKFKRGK
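Recombinant FEN1 (10 nM) was preincubated with pin-transferred compounds for 15 min at room temperature, then flap DNA substrate (50 nM final) was added. Plates were read at 0 and 15 min, and normalized concentration–response data were fitted to a four-parameter Hill equation.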
GCN5L2 inh – inhibitors of human GCN5L2 histone acetyltransferase | Q92830 | GCN5L2 HAT assay, ThioGlo1 CoA-SH fluorescence | Potency, µM (titrated, usually from 58.9 µM), for inactives: at the top dose activity change, negative = inhibition, actives largely listed as inhibitors | 390,000 tested, 0.21% active | AID 504327; also: potency is read from the fitted curve at half-maximal effect
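GCN5L2 (20 nM) in 50mM HEPES pH 7.5, 0.1mM EDTA, 0.01% Tween-20 preincubated 15 min with compounds at room temperature. Reaction started with H3(1-25) 75uM, acetyl-CoA 70uM, ThioGlo1 50uM; CoA-thiol fluorescence (Ex340/Em540) read at 0 and 20 min.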
RECQ1 helicase – RECQ1 (human) helicase inhibition. P46063. RECQ1 DNA unwinding, red fluorescence kinetic read. Potency, µM (highest dose often 57.3 µM), for the others: at the highest dose activity, negative = inhibition, actives largely listed as inhibitors. 240,000 tested, 0.54% active. AID 2549;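 also: potency is read from the fitted curve at half-maximal effect; plate controls were vehicle for no effect and no enzyme for full effect; nearly all actives have a fitted effect of over 30% in size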
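50 nM RECQ1T1 preincubated 15 min with compound in Tris pH 8.0 buffer with MgCl2, DTT, Tween-20 and 2.5 ug/ml poly(dI-dC); started with 200 nM TAMRA/BHQ-2 forked duplex and 2 mM ATP. Unwinding read as fluorescence (525/598 nm), two reads 2 h apart.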
BLM inh – blocks DNA unwinding by human BLM helicase | recombinant BLM DNA unwinding, fluorescence dequenching | 350,000 tested, 0.2% active | Potency, µM (doses to about 56.1 µM), for inactives: at the top dose activity change, negative = inhibition, usual class: inhibitors | P54132 | AID 2528;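 also: potency is read from the fitted curve at half-maximal effect; plate controls were vehicle for no effect and no enzyme for full effect; nearly all actives have a fitted effect of over 35% in size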
APE1 inh – blocks human APE1 abasic DNA cleavage; P27695; recombinant APE1, TAMRA/BHQ-2 abasic DNA cleavage fluorescence; Potency, µM (series often up to 65.8 µM), inactives show at the top dose activity change, negative = inhibition, hits mostly inhibitors; 350,000 tested, 0.35% active; AID 2517;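 also: potency is read from the fitted curve at half-maximal effect; plate controls were vehicle for no effect and reference inhibitor for full effect; nearly all actives have a fitted effect of over 55% in size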
Target sequence (P27695 whole entry, looked up): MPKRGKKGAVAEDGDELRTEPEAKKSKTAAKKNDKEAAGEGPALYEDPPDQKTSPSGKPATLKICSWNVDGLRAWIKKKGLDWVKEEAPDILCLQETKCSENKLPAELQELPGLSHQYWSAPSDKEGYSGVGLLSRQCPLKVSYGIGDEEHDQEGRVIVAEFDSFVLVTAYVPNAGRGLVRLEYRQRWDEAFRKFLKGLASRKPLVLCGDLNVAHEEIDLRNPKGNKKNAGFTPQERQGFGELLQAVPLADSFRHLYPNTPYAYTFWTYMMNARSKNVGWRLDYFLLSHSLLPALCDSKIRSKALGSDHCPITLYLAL
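Enzyme (0.75 nM final) and test compound are incubated 15 min at room temperature before adding 50 nM quenched THF abasic-site duplex. Cleavage dequenches TAMRA, followed at 525/598 nm over three reads one minute apart.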
Numbers without * were called inactive; i = inactive; ? = inconclusive; . = no result shown; [ ] = dose if it differs, or a comment. Unless noted, calls follow the shape of the dose curve; as a rule, active = well fitted curve in the direction sought with a large enough effect; inconclusive = small, poorly fitted or top-dose-only effect, or another doubt; inactive = no such curve, though single readings can be large; an effect the other way counts as inactive or inconclusive. Unless noted, % is scaled to controls: 0 for no effect and ±100 for the full control effect.

SMILES	PI5P4K alpha inh	FEN1 inh	GCN5L2 inh	RECQ1 helicase	BLM inh	APE1 inh
Cc1cc(O)cc2c1O[C@](C)(CCC(=O)O)CC2	.	8.9%	.	.	.	.
COc1ccc(CCN2C(=O)CC(Cc3ccc(C)cc3)C2=O)cc1OC (stereo not drawn)	-68.7*	-0.1%	-8.7%	14.9%	-5.0%	-3.9%
Cc1cc(N2C(=O)C(O)=C(C(=O)c3ccco3)C2c2cccc(Oc3ccccc3)c2)no1 (stereo not drawn)	-68.5*	-13.1%	-20.6%	.	-11.4%	-5.1%
COc1ccc(CN2C(=O)c3ccccc3C2C(=O)NC2CCC(C)CC2)c(OC)c1 (stereo not drawn)	-0.5	-0.7%	-6.3%	-12.6%	-5.5%	0.3%
CCCN1CNc2c(c(=O)[nH]c(=S)n2CCc2c(C)cccc2C)C1	.	-2.4%	.	.	.	.
COc1ccc(NC(=S)Nc2ccc3nsnc3c2)cc1	-19.3	?	-14.4%	13.9%	3.98µM*	-0.9%
Cc1cc(C(=O)O)ccc1-n1c(C)cc(/C=C2\SC(=O)NC2=O)c1C	-57.6*	11.7%	0.7%	.	0.0%	11.9%
O=C(COC(=O)/C=C/c1ccc(Cl)cc1Cl)Nc1cccc(S(=O)(=O)NC2=NCCC2)c1	-75.0*	.	.	.	.	.
CC(C)Cn1c(N)c(C(=O)COC(=O)c2cc(-c3ccco3)nc3ccccc23)c(=O)n(C)c1=O	-97.1*	?	?	20µM*	?	11.2µM*
Cc1ccc(-c2nc3c(C)cccn3c2Nc2ccccc2C)s1	.	-1.6%	-14.6%	.	-10.6%	.
Cc1cnc2c(C)cccc2c1C	.	-1.0%	.	.	.	.
CC(C)=CCCC1(C)C=Cc2c(O)c3c(c(CC=C(C)C)c2O1)OC12C(=CCCC1C(C)(C)O[C@@]2(C/C=C(\C)C(=O)O)C(=O)O)C3=O (stereo partly drawn)	.	.	35.5µM*	i	-3.0%	-8.2%
O=[N+]([O-])c1cccc(S(=O)(=O)N2CCN(c3nc(-c4ccccc4)nc4ccccc34)CC2)c1	.	-10.3%	.	.	.	.
N#CC1=C(N)Oc2cc(O)c(Cl)cc2C1c1ccccc1F (stereo not drawn)	-64.4*	8.9%	-3.5%	.	-3.2%	20.9%
COc1cc(/C=C2/C(=N)N3C(SC)=NSC3=NC2=O)ccc1OC(=O)c1ccco1	?	5.1%	-2.9%	.	-6.0%	14.4%
C=CCN(CC=C)C(=S)Nc1ccc2nsnc2c1	-2.4	-8.4%	-17.7%	-4.2%	3.55µM*	-11.6%
CCCCCNC(=O)C(c1ccccc1F)n1c(=O)c(-c2ccco2)nc2ccccc21 (stereo not drawn)	-63.7*	.	.	.	.	.
N#Cc1cc(C#N)c(SCC(=O)N2CC(=O)Nc3ccccc32)nc1N	-53.3*	-21.0%	-5.2%	.	.	18.5%
CC(C)C[C@H](NC(=O)[C@H](CO)NC(=O)[C@H](C)NC(=O)[C@H](CCCN=C(N)N)NC(=O)[C@H](CCCN=C(N)N)NC(=O)[C@@H](N)CC(C)C)C(=O)NCC(=O)O	.	.	-1.0%	-0.8%	-4.6%	?
CCOc1cc(/C=C2/SC(=S)N(Cc3ccccc3)C2=O)ccc1O	6.2	-35.7%	-13.1%	.	-18.7%	5.6%
O=C(C1=C(O)C(=O)N(c2nccs2)C1c1ccccc1)c1cc2ccccc2o1 (stereo not drawn)	-51.8*	-0.4%	-14.6%	-11.6%	-2.9%	1.7%
C#CCOCCOCCOCCNc1nc(N2CCN(C(=O)CCCCCCCCCCNC(=O)[C@H](CO)n3cc(CCCCCN)nn3)CC2)nc(N2CCN(C(=O)CCCCCCCCCCNC(=O)[C@H](CCCN=C(N)N)n3cc(C[C@@H](C)CC)nn3)CC2)n1	.	.	-12.4%	.	.	?
O/C=c1\ccc2cccc3nc(C(F)(F)F)nc1c23	?	79.4µM*	-25.4%	.	14.1µM*	-26.6%
O=C(N/N=C/c1ccco1)C1CC1c1ccccc1 (stereo not drawn)	-50.3*	-4.3%	3.5%	-0.2%	-12.4%	?
COc1ccc(NS(=O)(=O)c2cccc(C(=O)NN=Cc3cc(Br)c(O)c(Br)c3)c2)cc1	-50.1*	?	-13.7%	.	.	-15.4%
SMILES	PI5P4K alpha inh	FEN1 inh	GCN5L2 inh	RECQ1 helicase	BLM inh	APE1 inh
CCCCN(CC)c1nc(N)c(C#N)c(CC#N)c1C#N	-70.9*	-13.0%	-7.8%	i	-17.7%	-1.6%
COC(=O)c1ccc(NC(=O)C(=O)c2cccn2C)cc1	-53.0*	11.9%	-7.0%	-2.4%	-14.0%	-4.6%
Nc1nc(NC2CC2)c2ncn([C@H]3C=C[C@@H](CO)C3)c2n1	.	.	-14.5%	.	-9.2%	.
COc1ccc(Br)cc1CNc1ccc2[nH]c(=O)[nH]c2c1	-0.2	-6.5%	-2.6%	i	-5.7%	0.6%
O=C1N=c2ccc(Br)cc2=C1c1sc(=S)n(NS(=O)(=O)c2ccccc2)c1O	-98.1*	79.4µM*	?	-11.9%	-1.7%	13.5%
C=CCN1CC[C@@H](O)C(=C)S1(=O)=O	.	16.5%	.	.	.	.
CCOc1cc(/C=C2\C(=O)NN(c3ccccc3)C2=O)cc([N+](=O)[O-])c1O	-56.9*	?	-7.8%	-22.4%	-10.6%	?
Cc1ccc(C2(C)NC(=O)N(CC(=O)Nc3nc(-c4ccccn4)cs3)C2=O)cc1 (stereo not drawn)	-59.1*	-4.2%	-22.5%	.	.	31.4%
Cc1cc(/C=C2\SC(=S)NC2=O)cc(C)c1O	-75.7*	-32.8%	?	-16.6%	-8.2%	1.2%
O=C(O)c1cc(NN=Nc2cccc(S(=O)(=O)O)c2)cc([N+](=O)[O-])c1	-55.5*	6.3%	-3.3%	.	-3.9%	10.8%
O=C(O)c1ccccc1C(=O)Nc1n[nH]c(=S)s1	.	-1.1%	17.8µM*	-4.7%	-5.9%	-3.1%
O=C(CSc1ncccn1)NN=C1CCCCCCC1	-4.4	-14.7%	-1.2%	-13.3%	1.9%	2.8%
Cc1cc(/C=N/NC(N)=S)c(O)c(/C=N/NC(N)=S)c1	-63.8*	-3.9%	-5.9%	i	0.2%	1.9%
C=CCn1c(SCC(C)=O)nc2scc(-c3ccco3)c2c1=O	-55.3*	?	?	.	?	-32.2%
NS(=O)(=O)c1ccc(N/N=C2/CCCCC2C2CCCCC2)c([N+](=O)[O-])c1 (stereo not drawn)	1.0	-2.8%	-14.8%	2µM*	-15.6%	-5.3%
CN(C)c1ccc(/C=C/c2ccnc3cc(Cl)cc(Cl)c23)cc1	.	9.6%	.	.	.	.
O=c1c(Cl)c(Cl)cnn1Cc1nnc(-c2ccccc2Br)o1	-57.2*	11.8%	-13.3%	-13.8%	-14.7%	24.4%
O=C(C[n+]1cccc2cc(Cl)ccc21)c1ccc2c(c1)CCCC2	.	13.5%	.	.	.	.
COc1ccc(NC(=O)N2CCc3nc(-c4ccc(OC)cc4C)c4c(c3C2)CO[C@@H](c2ccccc2)C4)cc1	.	.	.	i[11.5 µM]	-1.5%[12.4 µM]	9.1%[12.4 µM]
Cc1ccc(NC(=O)CSc2nnc(-c3ccccc3)n2C)cc1	.	0.3%	.	.	.	.
Cc1ccc(S(=O)(=O)N2CCN(c3ccnc(-c4cccs4)n3)CC2)cc1	.	-8.4%	.	.	.	.
Cc1c(NC(=S)N/N=C/c2cc([N+](=O)[O-])ccc2O)c(=O)n(-c2ccccc2)n1C	-60.6*	-1.6%	-27.3%	i	-21.3%	0.2%
O=C(Cc1ccc(Oc2ccccc2)cc1)NO	.	-16.0%	.	.	.	.
COC(=O)c1sc(N2C(=O)C(O)=C(C(=O)c3ccc(C)o3)C2c2ccco2)nc1C (stereo not drawn)	-17.5	-11.5%	-21.8%	.	-11.3%	9.8%
COc1c(OC(C)=O)ccc(/C=N\NC(=O)c2ccc(Br)cc2)c1[N+](=O)[O-]	-68.6*	?	-3.3%	12.8%	-0.4%	2.6%
